In all, about 33,000 sequences were measured (“E-score (-0.5 to 0.5)”: median about -0.035, highest 2% from about 0.35 on). Shown is part of a subset that was picked to be rich in the highest values.
What follows are sequences tested against T1, Pdr3 (UniProt P33200) (assay: PBM E-score (8-mer binding enrichment) (E-score (-0.5 to 0.5)); higher = stronger / more preferred TF binding). Settings: protein concentration: 200 nM; construct: GST-full length.
T1 sequence: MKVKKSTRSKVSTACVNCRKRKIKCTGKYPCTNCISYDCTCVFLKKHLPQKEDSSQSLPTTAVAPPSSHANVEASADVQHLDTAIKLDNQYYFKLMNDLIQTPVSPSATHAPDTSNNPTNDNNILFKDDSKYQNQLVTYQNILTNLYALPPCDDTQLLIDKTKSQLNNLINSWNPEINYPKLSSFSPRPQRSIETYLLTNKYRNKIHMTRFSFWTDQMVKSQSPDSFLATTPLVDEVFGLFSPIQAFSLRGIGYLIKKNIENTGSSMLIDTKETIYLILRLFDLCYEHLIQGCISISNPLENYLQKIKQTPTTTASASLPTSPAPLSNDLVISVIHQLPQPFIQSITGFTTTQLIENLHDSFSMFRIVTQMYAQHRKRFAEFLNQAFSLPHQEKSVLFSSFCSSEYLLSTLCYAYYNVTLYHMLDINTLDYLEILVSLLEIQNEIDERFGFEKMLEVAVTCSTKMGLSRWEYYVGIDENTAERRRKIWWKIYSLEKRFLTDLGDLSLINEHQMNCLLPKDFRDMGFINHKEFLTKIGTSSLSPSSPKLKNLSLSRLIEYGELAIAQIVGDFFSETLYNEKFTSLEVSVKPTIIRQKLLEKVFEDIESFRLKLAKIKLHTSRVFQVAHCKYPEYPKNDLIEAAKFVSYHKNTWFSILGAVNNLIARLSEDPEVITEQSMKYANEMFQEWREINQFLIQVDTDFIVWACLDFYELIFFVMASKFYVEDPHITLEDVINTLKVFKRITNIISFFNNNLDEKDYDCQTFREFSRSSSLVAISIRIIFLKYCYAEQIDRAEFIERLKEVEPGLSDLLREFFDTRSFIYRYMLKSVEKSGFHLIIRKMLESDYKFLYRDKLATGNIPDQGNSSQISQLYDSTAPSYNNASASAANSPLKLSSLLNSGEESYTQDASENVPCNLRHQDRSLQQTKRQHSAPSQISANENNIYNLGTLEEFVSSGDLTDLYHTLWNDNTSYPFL
Procedure: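 Universal 'all 10-mer' protein binding microarrays (Agilent AMADID 015681) probed with GST-tagged S. cerevisiae TFs (full-length or DBD) made by in vitro transcription/translation (PURExpress), about 100-200 nM. Bound TF was detected with fluorescent anti-GST. Each ungapped 8-mer (which stands for itself and its reverse complement) is scored by the PBM enrichment score (E-score), a modified Wilcoxon-Mann-Whitney statistic from -0.5 to +0.5, computed with the Universal PBM Analysis Suite. Scale: above 0.35 generally sequence-specific binding.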
In the case of ACCATAGG, the “PBM E-score” value is reported as -0.229. With CACCGGAC the “PBM E-score” value was 0.341. CTCGGGAA was tested, and the “PBM E-score” value was 0.301. For ATTACACA, the “PBM E-score” value was -0.0105. TACGGGAA was tested, and the “PBM E-score” value was 0.261. With GTTCGGAA the “PBM E-score” value was 0.431. TATCGGCA was tested, and the “PBM E-score” value was 0.101. With CTTGGGCC the “PBM E-score” value was -0.0633. In the case of CCCGCCGG, the “PBM E-score” value is reported as 0.373. For GTTCAAAC, the “PBM E-score” value was -0.0193. With ACCGCGGG the “PBM E-score” value was 0.472. With AAGGAAGC the “PBM E-score” value was -0.0529. For AGTCGGAA, the “PBM E-score” value was 0.414. In the case of GCGACCTA, the “PBM E-score” value is reported as 0.0108. For AGGAAACA, the “PBM E-score” value was -0.0166. For CACCGCGC, the “PBM E-score” value was 0.166. With GCTATTCA the “PBM E-score” value was 0.0956. In the case of CGGGCCCG, the “PBM E-score” value is reported as 0.44. With CGAAGAAC the “PBM E-score” value was 0.119. For ATTTTCCG, the “PBM E-score” value was 0.432. In the case of CACTTACG, the “PBM E-score” value is reported as 0.121. In the case of AGGAGGCA, the “PBM E-score” value is reported as -0.127. With CATTAGAG the “PBM E-score” value was -0.234. For ACGGGAAG, the “PBM E-score” value was 0.133. With AAGCATCT the “PBM E-score” value was -0.243. GCTACCAC was tested, and the “PBM E-score” value was -0.16. CCGGACCC was tested, and the “PBM E-score” value was 0.379. For CGTCGGAG, the “PBM E-score” value was 0.178. CGACCGAG was tested, and the “PBM E-score” value was 0.124. With AATCAACA the “PBM E-score” value was 0.115. With GGGAACCA the “PBM E-score” value was -0.0124. In the case of CTCCGGGA, the “PBM E-score” value is reported as 0.399. ATAAGAGG was tested, and the “PBM E-score” value was 0.0703. In the case of CATACGGC, the “PBM E-score” value is reported as 0.143. In the case of ACCGGAGA, the “PBM E-score” value is reported as 0.353. In the case of ATGCTCTC, the “PBM E-score” value is reported as -0.108. In the case of GCGATTCC, the “PBM E-score” value is reported as 0.34. For GCAACGGC, the “PBM E-score” value was 0.152. In the case of CCTTCCTC, the “PBM E-score” value is reported as -0.201. In the case of CTTCCTGA, the “PBM E-score” value is reported as 0.0336. In the case of ATGCACAA, the “PBM E-score” value is reported as -0.0898. For ACCGGGAA, the “PBM E-score” value was 0.309. In the case of ACCCGCCG, the “PBM E-score” value is reported as 0.388. With GGGGGAGA the “PBM E-score” value was -0.00585. In the case of CGCGCGCA, the “PBM E-score” value is reported as 0.347. CTCCGGCC was tested, and the “PBM E-score” value was 0.0522. With CAATTCTC the “PBM E-score” value was -0.138. With AACGGTCA the “PBM E-score” value was 0.146. AGCCGGCG was tested, and the “PBM E-score” value was 0.372. GGCACGGA was tested, and the “PBM E-score” value was 0.314. For ACATAGAT, the “PBM E-score” value was -0.085. For AGGTTCCC, the “PBM E-score” value was -0.0087. CGTTCGGA was tested, and the “PBM E-score” value was 0.414. ACGCCGCC was tested, and the “PBM E-score” value was 0.0831. TCGCTAGA was tested, and the “PBM E-score” value was -0.125. In the case of TACGACTA, the “PBM E-score” value is reported as -0.179. AGCACCAA was tested, and the “PBM E-score” value was -0.0317. CCTCGGCG was tested, and the “PBM E-score” value was 0.376. GTTCCTCA was tested, and the “PBM E-score” value was 0.0277. GCTCTGAA was tested, and the “PBM E-score” value was -0.126. For GAAACGAA, the “PBM E-score” value was 0.0452. In the case of CCGGTCCG, the “PBM E-score” value is reported as 0.414. For AAGTGCAC, the “PBM E-score” value was 0.0238. With CGAAGGTA the “PBM E-score” value was 0.0358. AATGCCGT was tested, and the “PBM E-score” value was 0.36. With ACGGAATA the “PBM E-score” value was 0.445. TCAGAAGA was tested, and the “PBM E-score” value was -0.178. For CGCCGGAG, the “PBM E-score” value was 0.299. For GGTGCGCA, the “PBM E-score” value was 0.191. CCGGTTCC was tested, and the “PBM E-score” value was 0.426. AAGTGAGG was tested, and the “PBM E-score” value was -0.173. In the case of ACATCCAC, the “PBM E-score” value is reported as -0.04. For GACGTCTC, the “PBM E-score” value was -0.145. With CGCGGAGC the “PBM E-score” value was 0.445. With CTCGGATC the “PBM E-score” value was 0.386. In the case of CGGATACC, the “PBM E-score” value is reported as 0.31. In the case of CTTGGAGC, the “PBM E-score” value is reported as -0.207. In the case of CTACTTAC, the “PBM E-score” value is reported as -0.312. With ATGTACCG the “PBM E-score” value was -0.0139. In the case of AAGGCCAG, the “PBM E-score” value is reported as -0.0965. In the case of CGGGACAC, the “PBM E-score” value is reported as 0.245. With CAGAATAG the “PBM E-score” value was -0.0833. In the case of CCCCGGCG, the “PBM E-score” value is reported as 0.162. GGCGGACA was tested, and the “PBM E-score” value was 0.185. With CCGGGGAG the “PBM E-score” value was 0.332. In the case of CCTCGGCC, the “PBM E-score” value is reported as 0.251.

Reference: the supplement of paper PMC3334620
